PubChem BioAssay AID686959 (The Scripps Research Institute Molecular Screening Center, 2013)
Calls of active or inactive are those of the source. The limit is not given here; nearly all actives have IC50 up to about 8.1 µM.

Assay: small molecules binding CAG repeat RNA – biochemical, fluorescence, dose response (AID 686959)
Conditions: r(CAG) RNA repeat binding

IC50, active:
COC(=O)c1sc(N2C(=O)C(O)=C(C(=O)c3ccc(C)o3)C2c2ccc([N+](=O)[O-])cc2)nc1C (stereo not given) 636 nM
N/C(=N\N=C\c1cccs1)SC1CC(=O)N(c2ccc(Br)cc2)C1=O (stereo not given) 8270 nM
CCCOc1cccc(C2C(C(=O)c3ccc(C)o3)=C(O)C(=O)N2c2nc(C)c(C(C)=O)s2)c1 (stereo not given) 4060 nM
O=c1[nH]n2c(=O)c3c([nH]c2c1N=Nc1cccc(Cl)c1)CCC3 2330 nM
CCc1nnc(NS(=O)(=O)c2ccc(N/C=C/C(=O)c3ccc(C)cc3)cc2)s1 1900 nM
Oc1ccc(/C=N/Nc2ccnc3cc(Cl)ccc23)c(O)c1O 2500 nM
N#CC1=C(N)n2c(s/c(=C\c3ccco3)c2=O)=C(C#N)C1c1ccco1 (stereo not given) 5380 nM
O=C(C1=C(O)C(=O)N(c2nc3ccc(Cl)cc3s2)C1c1ccco1)c1ccco1 (stereo not given) 987 nM
C/C(=N\N=C(/N)SC1CC(=O)N(c2cccc(Cl)c2)C1=O)c1cccs1 (stereo not given) 5190 nM
CC(C)c1ccc(C2c3[nH]c4ccccc4c3C[C@H]3C(=O)N(c4ccccc4C(=O)N4CCC[C@H]4C(=O)O)C(=O)N23)cc1 (stereo not given in full) 3350 nM
CC1=C(C#N)c2nc(N)c(C#N)c(C)c2/C1=C\c1ccc(-c2ccccc2C(=O)O)o1 2570 nM
COc1ccc(Cn2c(O)c(/C=N/NC(=O)c3cccnc3)c3ccccc3c2=O)cc1 3070 nM
CCCOc1ccc(N2C(=O)CC(S/C(N)=N/N=C(\C)c3cccs3)C2=O)cc1 (stereo not given) 7760 nM
COc1cc(/C=C2\C(=O)N(c3ccc(NC(C)=O)cc3)N=C2c2ccccc2)ccc1O 2900 nM
CC(C)c1ccc(C2c3[nH]c4ccccc4c3C[C@H]3C(=O)N(c4ccccc4C(=O)N4CCC[C@@H]4C(=O)O)C(=O)N23)cc1 (stereo not given in full) 2840 nM
